Among all 290,000 compounds or so, about 3,000 (1%) were called active. Many of the other results were omitted from the sample, so actives are more common in it than they were. Unmarked numbers belong to inactive results. Rule as the data show it: active = inhibition mostly above about 36% (no sharp cut-off); inactive = mostly below about 34%.

A short description of this assay: inhibition of NOD1-driven NF-kB reporter – cell-based, luminescence, uHTS, primary screen (AID 1578).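 Also: HEK-293T reporter cells stimulated with the NOD1 agonist gamma-tri-DAP.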 As to conditions: NOD1-driven NF-kB luciferase reporter cells, at 4 µM, active compounds read high.
With `COc1ccc(N/N=C(/N=Nc2nc(C)cc(=O)[nH]2)c2ccccc2)cc1`, the inhibition was 11.2%. The result for `COc1ccc(C2NC(=O)NC(C)=C2C(=O)OCc2ccc3c(c2)OCO3)cc1OC` (stereo unspecified) reads 15.1%; that for `CSc1ccccc1NC(=O)C1=CC(c2cccs2)=NS(=O)(=O)N1C`, 3.3%.

As for `COc1cc(NS(=O)(=O)c2ccc(NC(=S)NC(=O)c3sc4cc(F)ccc4c3Cl)cc2)nc(OC)n1`, the inhibition was 47.7%.

For the compound `Clc1cccc(-c2nn3c(-c4ccncc4)nnc3s2)c1`, the inhibition is -14%.

For the compound `COc1cc(/C=C/C(=O)O)ccc1OCc1ccc([N+](=O)[O-])cc1`, the inhibition is -13.3%. Turning to `COc1ccc(S(=O)(=O)NN(C)c2nc(C(F)(F)F)nc3ccccc23)cc1`, the inhibition was -27.6%.

`NC(=O)Nc1ccc(Cl)cc1`: the inhibition is 0.2%. For the compound `COc1ccccc1N(CC(=O)Nc1ccccc1C)S(C)(=O)=O`, the inhibition was -26.9%. As for `CN(Cc1cccs1)c1ncnc2sccc12`, the inhibition is 46.8% (active). Regarding `O=C(CSc1nnc(-c2ccccc2Br)o1)Nc1cccc2ccccc12`, the inhibition was -22.5%. Regarding `CCOC(=O)/C(=N/Nc1ccc(Cl)cc1)S(=O)(=O)c1ccccc1`, the inhibition is -14.8%. Consider `CCOC(=O)N1CCN(C(=O)CSCC(=O)Nc2nc(-c3ccc(-c4ccccc4)cc3)cs2)CC1`, for which the inhibition is 58.2% (active). As for `CN1CCC(OC(=O)Cc2ccc(Cl)cc2)CC1`, the inhibition is -12.1%. `Cn1ccs/c1=N\C(=O)Nc1cccc(C(F)(F)F)c1`: the inhibition is -21.9%. The result for `Cc1c(CCC(=O)NCCCCCC(=O)O)c(=O)oc2cc3occ(-c4ccccc4)c3cc12` reads 34.3% (active); that for `C=CCN(CC=C)C(=O)c1ccc(OC2CCN(S(=O)(=O)N(C)C)CC2)cc1`, -27.3%. `Cc1nn(Cc2c(Cl)cccc2Cl)c(C)c1NC(=O)/C=C/c1cnn(C)c1C`: the inhibition was 99% (active). The result for `COc1ccc(N2C(=O)c3ccccc3NC2c2cccnc2)cc1` (stereo unspecified) reads -14.4%. For the compound `O=C(CNc1ccc2ccccc2c1)N/N=C/c1ccc([N+](=O)[O-])o1`, the inhibition was -5%. As to `NC(=S)N/N=C/c1ccc(C(F)(F)F)cc1`, the inhibition is -16%. On to `COc1cc(O)c(C(=O)/C=C/c2ccccc2)c(OC)c1`, for which the inhibition is 1.3%. On to `Cc1ccc(S(=O)(=O)N2CCCCC2)cc1NC(=O)CSc1ncnc2ccccc12`, for which the inhibition was 58.7%. The value for `C=C(C(=O)c1ccccc1)C(C)C(=C)C(=O)c1ccccc1` was 99% (active); that for `O=C(Cn1ncc(Cl)c(Cl)c1=O)N1CCOCC1` was 6.8%; that for `O=C(CCc1ccccc1)NC(NC(=S)Nc1ccc(Cl)cc1)C(Cl)(Cl)Cl` (stereo unspecified) was 19.9%.

For the compound `COc1ccc(C(=O)Nn2c(SCC(=O)NC3CCCCC3)nc3ccccc3c2=O)cc1`, the inhibition was 88% (active). `COC(=O)CSc1ncnc2c1cnn2Cc1ccccc1`: the inhibition is 13.7%.

Consider `COC(=O)C(Cc1ccccc1)NC(=O)CC(C)CC(=O)Nc1ccc(C)cc1` (stereo unspecified), for which the inhibition is -13.8%. Regarding `Cc1onc(C(=O)NN)c1C(=O)Nc1ncc(C(F)(F)F)cc1Cl`, the inhibition is -8.1%. For the compound `Nc1c(Cl)ncnc1N/N=C/c1ccc2ccccc2n1`, the inhibition was 109% (active).

With `COc1ccc(Br)cc1CNC(=O)CN1C(=O)C(c2ccccc2)Oc2cccnc21` (stereo unspecified), the inhibition was 18.1%. The value for `CC(=O)N1CCOc2cc(S(=O)(=O)N3CCN(c4ccccc4)CC3)c(Cl)cc21` was -30.8%. The result for `CCn1c(SC)nnc1-c1nnc(SC)n1CC` reads -5.7%; that for `CC(=O)c1c(C(C)=O)c(C)n(-c2cccc([N+](=O)[O-])c2)c1C`, -27.2%. For the compound `N#Cc1c(NC(=O)CSc2nnc(-c3ccccc3O)n2-c2ccccc2)sc2c1CCCC2`, the inhibition is -23.8%.

As for `O=C(Nc1cccc(C(=O)O)c1)Nc1ccc2c(c1)OCO2`, the inhibition was 74.1% (active).

`COc1cccc(CC(=O)n2nc(N)c3cc4ccc(OC)cc4nc32)c1`: the inhibition is 3.9%.

On to `CCc1cc(/C(Cc2ccccn2)=N\Nc2ccccc2)c(O)cc1O`, for which the inhibition is -20.2%.

Take `CC(=O)Nc1c(C)cc(S(C)(=O)=O)cc1C`: the inhibition was -12.2%. Regarding `Cc1ccc(S(=O)(=O)N2Cc3ccccc3CC2C(=O)Nn2cnnc2)cc1` (stereo unspecified), the inhibition is -8.2%. Consider `CCc1ccc(OCC(=O)NNC(=O)c2nn(CC)c(=O)c3ccccc23)cc1`, for which the inhibition is -23.6%. With `Cc1ccc2c(Cl)cc(Cl)c(OCC(=O)NC(C)(C)C)c2n1`, the inhibition is -11.5%. `Cn1c(=O)c2c(nc(SCC(=O)NCC3CCCO3)n2Cc2ccc(F)cc2)n(C)c1=O` (stereo unspecified): the inhibition was -8.2%. With `COc1ccc(O)c(/C=N/NC(=S)Nc2cccc(S(=O)(=O)N(C)C)c2)c1`, the inhibition is -37%. The value for `COCCNC(=O)[C@@]1(C)C=C[C@@H](Cc2ccccc2)N1C(=O)c1ccccc1` was -45.4%; that for `O=C1/C(=C/c2ccc([N+](=O)[O-])cc2)C=C(c2ccccc2)N1c1ccccc1` was -31.4%; that for `Cn1c(SCC(=O)NCC2CCCO2)nc2c(c1=O)SCC2` (stereo unspecified) was -11.7%. For the compound `O=C(Cn1[nH]c(=O)c2ccccc2c1=O)Nc1cccc(S(=O)(=O)N2CCCCCC2)c1`, the inhibition was 55% (active). On to `Cc1csc(NC(=O)CSc2nnc3ncccn23)n1`, for which the inhibition was -6.2%.

Turning to `COc1ccc(Cc2nnc(NC(=O)c3cccc(F)c3)s2)cc1OC`, the inhibition was -8%. With `Nc1ncc(-c2ccccc2)c(-c2ccc(OCc3ccccc3)cc2O)n1`, the inhibition was 2.3%.

Regarding `O=C(CN(Cc1ccc(Br)cc1)S(=O)(=O)c1ccccc1)NCc1cccnc1`, the inhibition was 14.5%.

As to `CC(C)C(=O)Nc1ccc(NC(=O)c2ccccc2Cl)nc1`, the inhibition is -13.2%. For the compound `N#CCn1cnc2sc(-c3ccccc3)cc2c1=O`, the inhibition is -27.8%. On to `O=C(Nc1nonc1NC(=O)c1cccs1)c1cccs1`, for which the inhibition is 58.9% (active).

Consider `Cc1cccc2sc(NNC(=O)c3cc(-c4cccs4)nc4ccccc34)nc12`, for which the inhibition is 86.7% (active). In the case of `COc1ccc2nc(N/C(N)=N/C(=S)Nc3ccccc3)nc(C)c2c1`, the inhibition was 29.9%. Turning to `Cc1nn(CCc2nn[nH]n2)c2nc(C(F)(F)F)cc(C(F)(F)F)c12`, the inhibition is -7.9%. Regarding `COc1cc(-c2c(-c3cccc(C)c3)oc3ccccc23)cc(OC)c1OC`, the inhibition is 4.2%. For the compound `Cc1ccc(CNC(=O)c2ccccc2NS(=O)(=O)c2ccc(Cl)nc2)cc1`, the inhibition was 5.6%. With `O=C(O)c1cccc(Nc2ccc([N+](=O)[O-])cn2)c1`, the inhibition was -19.2%. As for `O=C(N/N=C/c1c(O)n(Cc2ccccc2)c(=O)c2ccccc12)c1cccnc1`, the inhibition is -5.8%. For the compound `COc1cc(CN2CCNC(=O)C2CC(=O)N(C)CCCN2CCOCC2)cc(OC)c1` (stereo unspecified), the inhibition is -24.5%. As to `Cc1ccc(CNC(=O)C2CCCN(c3cnccn3)C2)cc1` (stereo unspecified), the inhibition was -5.5%. The result for `CCN(CC(=O)Nc1ccc(NC(C)=O)cc1)C(=O)C1COc2ccccc2O1` (stereo unspecified) reads -17.6%.

For the compound `COC(=O)N(NC(=O)C(O)(c1ccccc1)c1ccccc1)c1ccc(C)cc1`, the inhibition is -13%. With `Cc1cc(C)n(C(=O)/C(C#N)=N/Nc2cc(Cl)cc(Cl)c2)n1`, the inhibition was 40.4% (active). The value for `O=C(CSc1ncccn1)Nc1ncc(C(F)(F)F)cc1Cl` was -20.5%; that for `O=C(/C=C/c1ccco1)c1ccccc1O` was -22.5%. Turning to `Cc1c(C(=O)N2CCN(c3ccccc3)CC2)sc2ncnc(N3CCN(c4ccccn4)CC3)c12`, the inhibition was 27.4%.

In the case of `Clc1ccc(CSc2ncccn2)cc1`, the inhibition is -34.4%. As to `COC(=O)Cc1[nH]n(-c2nc3ccccc3s2)c(=O)c1C(C)=O`, the inhibition was -16.2%. In the case of `CS(=O)(=O)Nc1nc2ccccc2[nH]1`, the inhibition was -0.8%. `O=S(=O)(Nc1nnc(C(F)(F)F)s1)c1ccc(Cl)cc1`: the inhibition is -6.4%. The result for `Cc1ccc(C(=O)Nc2sc(C)c(C)c2C(=O)c2ccccc2)cc1` reads -9.8%; that for `CC(NC(=O)C1CCCC1)C1CC2CCC1C2` (stereo unspecified), 96.5% (active); that for `CC1CN(C(=O)CN2C(=O)c3ccccc3C2=O)CC(C)O1` (stereo unspecified), -11.2%.

`COc1ccc(OC)c(-n2c(-c3cccc(C)c3)n[nH]c2=S)c1`: the inhibition is -42.7%. Take `CCCNC(=O)c1n[nH]c(=O)c2ccccc12`: the inhibition was -12.4%.

With `COc1ccccc1CNC(=O)COC(=O)CNS(=O)(=O)c1ccc(C)cc1`, the inhibition was -3%. The result for `Cc1ccc(Nc2nc(CSc3nnc(-c4cccnc4)n3-c3ccccc3C)cs2)cc1` reads 87% (active). Regarding `Cc1ccc(S(=O)(=O)/N=C(\CN2CCOCC2)N2CCOCC2)cc1`, the inhibition was 0.6%. For `O=C1CC(c2nc3ccccc3[nH]2)CN1Cc1ccccc1` (stereo unspecified), the inhibition was -15%. For the compound `CCOc1ccc(C(=O)Nc2nnc(S(=O)(=O)Nc3ccccc3C)s2)cc1`, the inhibition was -17.1%.

Turning to `Cc1nc(Cl)c(C(=O)NCc2ccccc2)c(C)c1Cl`, the inhibition was -37.4%. With `O=C(N/N=C\c1ccc(Cl)s1)C1COc2ccccc2O1` (stereo unspecified), the inhibition is -4.2%.

`O=C(OCC(=O)c1cccs1)c1ccccc1`: the inhibition was 2.3%. As to `O=[N+]([O-])c1ccc(N=Nc2c(Cl)cc(O)cc2Cl)cc1`, the inhibition was 16.5%. The result for `COc1cc(NC(=O)COc2ccc(Cl)cc2)ccc1-c1cc2ccccc2oc1=O` reads 12.1%.

Consider `COc1ccc(-c2csc3nc(-c4cccnc4)nc(Cl)c23)cc1OC`, for which the inhibition was 73.4% (active). Consider `O=C(CN1C(=O)NC2(CCCCCCC2)C1=O)NC1CCCc2ccccc21` (stereo unspecified), for which the inhibition was -29.3%. `O=C(CCCCC(=O)NCCCc1ccccc1)NCCCc1ccccc1`: the inhibition was -23.1%. As to `O=C1CC(c2ccccc2)=NN1c1nc(-c2ccccc2)cs1`, the inhibition is 65.7% (active). Turning to `CCOC(=O)C1=C(CC)Nc2ccccc2N=C1NC(=O)c1oc2ccccc2c1C`, the inhibition was 56.6% (active). On to `Cc1cccc(C(=O)Oc2ccccc2C(=O)N2CCOCC2)c1`, for which the inhibition is -8.5%.

The values above are taken from PubChem BioAssay AID1578 (Sanford-Burnham Center for Chemical Genomics, 2009).
